# Compound activity (PubChem BioAssay)
# A selection: hits, their analogues and other compounds. The true share with any hit is near 3.1%.
# TSHR antag: Antagonists of the Thyroid Stimulating Hormone Receptor: HTS campaign; Thyrotropin receptor (Homo sapiens), P16473; TSHR-expressing cells, TSH-stimulated cAMP HTRF, 2 h; hits give low values; activity change, negative = inhibition, % at 11.5 µM; 330,000 compounds, 0.2% hits; AID 504810, 2011;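 active = activity change below a set negative limit, meaning inhibition stronger than a set level, cut at about -70% in these data; inconclusive = activity change between two set negative limits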; also: % is scaled to controls: 0 for no effect and ±100 for the full control effect
#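 Read-out is FRET at 665 nm (cryptate excitation 337 nm) from a cryptate-tagged anti-cAMP antibody, competed by cell cAMP against cAMP-d2. Compounds are tested on freshly harvested TSHR cells challenged with 4nM TSH (EC80) for 2 hours at 37 deg C.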
# VDR inhibitor: Inhibitors of the vitamin D receptor (VDR): qHTS; VDR-SRC2-3 peptide fluorescence polarization, 2 h; Vitamin D3 receptor (Homo sapiens), P11473; 400,000 compounds, 0.93% hits; Potency, µM, for the others: max response, negative = inhibition, hits mostly inhibitors; also: potency is read from the fitted curve at half-maximal effect; % is scaled to controls: 0 for no effect and ±100 for the full control effect
# Target sequence (P11473 whole entry, looked up): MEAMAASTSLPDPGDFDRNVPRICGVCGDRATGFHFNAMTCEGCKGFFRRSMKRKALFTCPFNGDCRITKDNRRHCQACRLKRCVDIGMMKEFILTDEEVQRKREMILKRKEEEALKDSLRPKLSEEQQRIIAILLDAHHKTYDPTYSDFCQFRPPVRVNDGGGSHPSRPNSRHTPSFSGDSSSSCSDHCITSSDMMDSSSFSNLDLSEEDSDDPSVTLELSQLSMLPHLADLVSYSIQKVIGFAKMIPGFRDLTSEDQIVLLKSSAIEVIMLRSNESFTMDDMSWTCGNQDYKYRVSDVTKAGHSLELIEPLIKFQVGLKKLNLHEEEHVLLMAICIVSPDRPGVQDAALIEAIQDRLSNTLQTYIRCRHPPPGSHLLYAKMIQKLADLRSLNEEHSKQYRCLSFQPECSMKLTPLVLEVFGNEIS
#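 Measured by FP: displacement of SRC2-3 coactivator peptide from VDR by library compounds, following a two-hour ambient incubation.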
# Vif-APOBEC3F blk: qHTS for Inhibitors of Vif-A3F Interactions: qHTS; 390,000 compounds, 0.2% hits; HeLa A3F-eYFP + Vif (tagged APOBEC3F with the HIV-1 protein that degrades it), YFP fluorescence increase; Potency, µM (doses to about 46.1 µM), without a hit: at the top dose activity, negative = active; also: potency is read from the fitted curve at half-maximal effect; % of control where 0% means no effect; nearly all actives have a fitted effect of over 65% in size
#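 HeLa cells stably expressing A3F-eYFP plus Vif, plated and incubated overnight at 37 deg C, then exposed to compounds overnight at 37 deg C. Blocked degradation read as raised yellow fluorescence (Ex 488/Em 500-530).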
# PLK1 PBD block: qHTS for Inhibitors of PLK1-PDB (polo-like kinase 1 - polo-box domain): Primary Screen; Serine/threonine-protein kinase PLK1 (Homo sapiens), P53350; Plk1 PBD binding of FITC phosphopeptide, fluorescence polarization; Potency, µM, inactives show max response, negative = inhibition, usual class: inhibitors; 360,000 compounds, 2.8% hits; also: potency is read from the fitted curve at half-maximal effect; series mostly up to about 57 µM; % is scaled to controls: 0 for no effect and ±100 for the full control effect; nearly all actives have a fitted effect of over 65% in size
# Vif-A3G inh: qHTS for Inhibitors of Vif-A3G Interactions: qHTS | DNA dC->dU-editing enzyme APOBEC-3G (Homo sapiens), Q9HC16 | HeLa A3G-eYFP + Vif (tagged APOBEC3G with the HIV-1 protein that degrades it), YFP fluorescence, overnight | Potency, µM (top dose mostly 46.1 µM), for the others: at the highest dose activity, negative = active, actives largely listed as inhibitors | 410,000 compounds, 0.076% hits; also: potency is read from the fitted curve at half-maximal effect; % is scaled to controls: 0 for no effect and ±100 for the full control effect; nearly all actives have a fitted effect of over 60% in size
#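 Read-out is eYFP fluorescence (Ex 488/Em 500-530) from Vif-expressing HeLa A3G-eYFP cells; more signal means A3G escaped Vif-mediated degradation. Cells plated overnight, compound pinned in, incubated overnight at 37 deg C.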
# Active calls of the source: *; ? = inconclusive; . = no result given. Unless noted, calls follow the shape of the dose curve; as a rule, active = well fitted curve in the direction sought with a large enough effect; inconclusive = small, poorly fitted or top-dose-only effect, or another doubt; inactive = no such curve, though single readings can be large; an effect the other way counts as inactive or inconclusive.
SMILES,TSHR antag,VDR inhibitor,Vif-APOBEC3F blk,PLK1 PBD block,Vif-A3G inh
O=C(Nc1ccc2c(c1)CCC2)c1cc(S(=O)(=O)Nc2ccc(F)cc2)c(Cl)cc1Cl,-76*,2%,-12%,-11%,-1%
O=C(NNC(=S)NC(=O)c1ccc(Br)cc1)c1cccc([N+](=O)[O-])c1,3,?,0%,27µM*,-1%
Cc1ccc(N=Nc2c(C)[nH]n(-c3ccccc3)c2=O)cc1Br,-6,-7%,3%,-3%,-1%
O=C(O)c1ccccc1-c1ccc(/C=C2\SC(=O)N(c3ccccc3)C2=O)o1,-1,-7%,-5%,-13%,-4%
O=c1c2ccccc2n(Cc2c(F)cccc2Cl)c(=O)n1CCc1ccccc1,.,-13%,1%,.,-1%
COc1ccc(C(=O)Nc2nnc(-c3ccccc3)s2)cc1,-5,14%,-18%,5%,-2%
O=C(Nc1cccc(Cl)c1)N1CCOCC1,-10,27%,2%,5%,-1%
COC(=O)c1ccc(-n2c(C)cc(C(=O)CSc3ccc(NC(C)=O)cc3)c2C)cc1,-18,-9%,-3%,13µM*,1%
Fc1ccc(Br)cc1C1C=C(c2ccc(Br)s2)Nc2ncnn21 (stereo not drawn),-11,0%,22µM*,-5%,?
O=S(=O)(c1cccc2ccccc12)N1CCN(c2nc(-c3cccs3)nc3ccccc23)CC1,.,-3%,.,.,.
Cc1cc(C)c2c(C)ccnc2c1,.,.,.,.,-5%
O=C(Nc1cccc(S(=O)(=O)N2CCCCC2)c1)c1ccc2c(=O)n3c(nc2c1)CCCCC3,-77*,2%,-2%,5%,1%
CC1(c2nnc(-c3ccc(Cl)cc3)o2)CC(c2ccc(Cl)cc2)=NO1 (stereo not drawn),-27,-11%,4%,-14%,2%
CC(=O)Nc1sc(C)c(C)c1C(=O)OC(C)C,17,-5%,-16%,27µM*,-3%
CCCCc1ccc(NC(=O)Cn2cnc3c2c(=O)n(C)c(=O)n3C)cc1,.,2%,-3%,.,6%
C=CCOc1ccc(C(=O)/C=C2/C(=O)Nc3ccccc32)cc1,-11,?,-6%,-8%,?
O=[N+]([O-])c1ccc(N/N=C/c2c[nH]c3ccccc23)cc1,-6,?,13µM*,-4%,7.9µM*
O=[N+]([O-])c1ccc(NC(=S)N/C(=N/CS(=O)(=O)c2ccccc2)c2ccccc2)cc1,-1,-3%,0%,19µM*,0%
COc1ccc(NC(=O)c2sc3nc(C)c(C(=O)Nc4ccc(C)cc4C)c(-c4cccs4)c3c2N)cc1,.,-2%,-4%,.,1%
CCC(C)N(C(=O)COC(=O)CSc1ccc(C)c(C)c1)C1CCS(=O)(=O)C1 (stereo not drawn),4,-9%,-15%,-2%,1%
OC(C#CCN1CCCCC1)(c1ccccc1)c1ccccc1,27,-6%,-10%,-5%,2%
Cc1ccc(OCCOC(=O)c2nc3nccc(C)n3n2)cc1,1,?,-7%,27µM*,-4%
CCC(Sc1ccccn1)C(=O)Nc1cccc([N+](=O)[O-])c1 (stereo not drawn),5,5%,1%,21µM*,-2%
CC(C)CC(N)C(=O)NC(C)C(=O)O (stereo not drawn),.,1%,.,.,.
COc1cccc(-c2csc(N3CCC(C(N)=O)CC3)n2)c1,-11,.,.,.,.
SMILES,TSHR antag,VDR inhibitor,Vif-APOBEC3F blk,PLK1 PBD block,Vif-A3G inh
Cn1c2cc(B(O)O)sc2c2cnn(Cc3ccc(F)cc3F)c(=O)c21,-28,.,.,.,.
COc1ccc(C2CC(c3ccco3)n3ncnc3N2)cc1 (stereo not drawn),1,?,0%,?,1%
COc1cccc(C2C(C(C)=O)=C(O)C(=O)N2Cc2ccco2)c1 (stereo not drawn),-7,3%,-11%,24µM*,0%
O=c1nc(/C=C/c2ccccc2C(F)(F)F)cc(C(F)(F)F)[nH]1,?,32µM*,-28%,-20%,-15%
O=C1c2ccccc2C(=O)N1c1cccc(N2C(=O)c3ccccc3C2=O)n1,.,-12%,.,.,-1%
CCc1c(C)sc(NC(=O)c2noc(C)c2[N+](=O)[O-])c1C#N,10,?,-1%,34µM*,-16%
CCCN1CNc2c(c(=O)[nH]c(=S)n2Cc2ccc(OC)c(OC)c2)C1,.,8%,.,.,.
Cc1ccn2c(NCc3ccco3)c(-c3ccccc3)nc2c1,.,4%,.,.,.
COc1cccc(CN(C)C(=O)c2[nH]c(C)c(C(C)=O)c2C)c1OC,-4,?,9%,27µM*,4%
CC(C)c1ccc(-c2csc(NC(=O)c3cccs3)c2C(=O)O)cc1,-17,-19%,-4%,34µM*,5%
CC(C)(C)n1ncc2c(=O)n(Cc3cccc(F)c3)cnc21,.,.,.,.,2%
COc1cc(C(=O)NC(=S)Nc2ccc(Cl)cn2)cc(OC)c1OC,-7,?,?,24µM*,0%
CCc1nnc(NC(=O)c2nc(S(=O)(=O)Cc3ccc(C)cc3)ncc2Cl)s1,-19,22µM*,-5%,24µM*,-19%
CC(C(=O)NC1CCCCC1)N1CCN(C)CC1 (stereo not drawn),13,-7%,-5%,30µM*,4%
Cc1ccc(Sc2cc(NCCCO)c([N+](=O)[O-])c3nonc23)cc1,10,?,3%,24µM*,-1%
NC(=O)CC[C@H](NC(=O)c1ccc(F)cc1)C(=O)OCC(=O)NCc1ccc(F)cc1,-7,71µM*,-8%,?,0%
Cc1ccccc1NC(=O)CSc1nnc(-c2ccco2)n1N,6,?,-20%,19µM*,1%
CCn1c(=O)cc(SCC(=O)NCCc2cc(OC)ccc2OC)c2ccccc21,.,-9%,2%,.,-2%
Cc1onc(-c2ccccc2)c1C(=O)NC(=S)Nc1sc2c(c1C#N)CCC(C)C2 (stereo not drawn),5,?,4%,9.5µM*,-7%
COc1ccc2c(Cl)c(C(=O)N/N=C3\CCCC(=O)C3)sc2c1,21,7%,?,30%,2.8µM*
CCCc1cc(=O)[nH]c(Nc2ccccc2O)n1,.,17%,?,.,-15%
CCOc1cccc(C2C=C(c3ccc4c(c3)OCO4)NC(c3ccc(Cl)cc3)N2)c1O (stereo not drawn),.,-28%,.,.,-13%
